High-throughput results from PubChem.
PAFAH1B3 inh = PAFAH1B3 (human) inhibition | recombinant PAFAH1B3, FP-rhodamine probe, fluorescence polarization | inhibition, % at 3.39 µM | Q15102 | actives 0.28% (n = 340,000) | AID 492972;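 active = inhibition above the screen-wide average of all tested compounds plus 3 SD, cut at about 25% in these data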;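 also: 0% = enzyme with DMSO only and 100% = wells lacking PAFAH1B3 protein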
Target sequence (Q15102 whole entry, looked up): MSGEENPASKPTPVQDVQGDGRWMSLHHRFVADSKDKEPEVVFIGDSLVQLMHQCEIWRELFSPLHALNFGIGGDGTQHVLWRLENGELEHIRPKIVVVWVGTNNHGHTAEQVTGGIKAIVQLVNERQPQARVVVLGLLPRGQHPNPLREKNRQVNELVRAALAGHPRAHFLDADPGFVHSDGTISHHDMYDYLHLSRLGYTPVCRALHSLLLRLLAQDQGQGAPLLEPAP
PP5 inh = PP5 (human) phosphatase inhibition. purified PP5c, OMFP substrate fluorescence. actives 0.18% (n = 320,000). AID 1987. P53041. inhibition, % at 6.7 µM;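 active = inhibition above the campaign's mean inhibition across all tested compounds plus 3 SD, cut at about 9.5% in these data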;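 also: 0% = DMSO only and 100% = 100 µM cantharidin control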
PP1 inh = blocks human PP1-alpha phosphatase, a PP5 counter-screen | inhibition, % at 6.7 µM | actives 0.9% (n = 320,000) | purified PP1alpha, OMFP fluorescence | AID 2235;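 active = inhibition above the mean inhibition of all tested compounds plus 3 SD, computed separately for each screening campaign, cut at about 15% in these data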
pPAFAH inh = pPAFAH (human) enzyme inhibition; actives 1.5% (n = 330,000); Q13093; AID 463082; inhibition, % at 3.39 µM; recombinant pPAFAH, FP-rhodamine probe fluorescence polarization;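 active = inhibition above the mean inhibition across the screen plus 3 SD, cut at about 25% in these data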;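 also: inhibitors block binding of the rhodamine activity-based probe so polarization drops; 0% = enzyme with DMSO and 100% = wells lacking pPAFAH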
PAFAH1B2 FP inh = blocks human PAF acetylhydrolase 1b catalytic subunit 2 | recombinant PAFAH1B2, FP-rhodamine activity probe, fluorescence polarization | inhibition, % at 3.39 µM | actives 1.2% (n = 340,000);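 active = inhibition above the mean of all tested compounds plus 3 SD, cut at about 24% in these data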;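 also: 0% = enzyme with DMSO and 100% = wells lacking PAFAH1B2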
Target sequence (P68402 whole entry, looked up): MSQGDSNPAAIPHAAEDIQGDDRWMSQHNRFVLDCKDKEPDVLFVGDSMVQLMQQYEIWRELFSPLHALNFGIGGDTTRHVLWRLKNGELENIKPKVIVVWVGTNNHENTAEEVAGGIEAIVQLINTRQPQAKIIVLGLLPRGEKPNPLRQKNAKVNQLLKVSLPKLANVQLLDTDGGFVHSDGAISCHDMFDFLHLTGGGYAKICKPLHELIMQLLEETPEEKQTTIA
PAFAH2 FP inh = PAFAH2 (human) inhibition; Q99487; recombinant PAFAH2, FP-rhodamine activity probe, fluorescence polarization; inhibition, % at 3.39 µM; actives 0.99% (n = 340,000); AID 492956;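 active = inhibition above the mean over all tested compounds plus 3 SD, cut at about 30% in these data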;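 also: inhibitors block probe labeling of enzyme so polarization drops; 0% = enzyme with DMSO and 100% = wells lacking PAFAH2 protein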
* hit, by the source's call; · = no result given. Compounds with a hit are over-represented: about 3.4% of the library has one in this group of screens.

SMILES | PAFAH1B3 inh | PP5 inh | PP1 inh | pPAFAH inh | PAFAH1B2 FP inh | PAFAH2 FP inh
Fc1ccccc1-c1n[nH]c(=S)n1Cc1ccccc1 | 0 | -2 | -2 | -2 | 19 | -5
O=C(CSc1ncccn1)Nc1ccc2c(c1)CCC2 | 6 | 7 | -2 | 6 | 3 | -6
Cc1ccc(NCC(=O)N/N=C/c2cccc(Br)c2)cc1 | 8 | 2 | 2 | 2 | 3 | 12
CC1CCc2c(sc(NC(=O)c3ccccc3C(=O)O)c2C#N)C1 (stereo not drawn) | 2 | 5 | -4 | 1 | -1 | -2
C[n+]1c(-c2ccccc2)cc2c(=Cc3ccc([N+](=O)[O-])cc3)c3ccccc3n21 | 39* | · | · | · | 6 | 81*
CCN(CC)S(=O)(=O)c1ccc2c(c1)nc(SC(C)C(N)=O)n2-c1ccc(OC)cc1 (stereo not drawn) | 2 | 4 | 5 | 26* | -2 | 5
COc1ccc(C)cc1-n1nnnc1SC/C(O)=C(\C#N)c1nc2ccccc2[nH]1 | 6 | 2 | -2 | 5 | 6 | 7
CCOC(=O)C(C)N1C(=O)S/C(=C\c2ccc(-c3ccccc3C(=O)O)o2)C1=O (stereo not drawn) | 0 | 0 | 3 | 28* | -6 | 5
Clc1ccccc1Cn1c(/C=C/c2ccco2)nc2ccccc21 | 5 | 1 | 5 | 31* | -6 | -3
Cc1ccc(CNS(=O)(=O)c2ccc(Br)s2)cc1 | 3 | 4 | 3 | 12 | 25* | 3
CC(=O)Nc1ccc(N2C(=O)c3cccc4c(O)ccc(c34)C2=O)cc1 | 18 | -8 | -8 | 20 | 22 | 22
O=C(COC(=O)C12CC3CC(CC(Br)(C3)C1)C2)N1CCOCC1 | 7 | -1 | -3 | 5 | 6 | 1
COC(=O)/C=C/c1ccc2c(c1)OCO2 | 0 | -2 | -2 | -6 | 1 | -5
NC(=S)N=Nc1c(O)cc(O)c2[nH]c(=O)ccc12 | 62* | · | · | · | 51* | 51*
Cc1c(Cl)cccc1NC(=O)CSCc1cc(=O)[nH][nH]1 | 1 | 4 | 3 | 25* | 2 | -2
Cc1ccc(Nc2nc(-c3c(C)nc4ncccn34)cs2)cc1 | 7 | 1 | -2 | 18 | 4 | 5
O=C(NNC(=S)NC1CCCCC1)c1ccc(Cl)s1 | 3 | 1 | -4 | 5 | 6 | 8
Cc1ccc2c(c1)C(=O)C(=O)N2CCOc1ccccc1 | 6 | -1 | 7 | 4 | 1 | -6
CC(C)(C)c1ccc2c(c1)OC(C(=O)N/N=C/c1ccc([N+](=O)[O-])o1)CO2 (stereo not drawn) | · | 2 | 8 | 28* | · | ·
CCOC(=O)C1CCCN(C(=O)COc2ccc(C(=O)c3ccc(F)cc3)cc2)C1 (stereo not drawn) | 12 | · | · | 5 | 0 | 9
CC1(C(=O)Nc2ccc3ccccc3c2)CC1(Br)Br (stereo not drawn) | -6 | 2 | 1 | 2 | 0 | -4
Cc1nn(C)c(Oc2ccccc2)c1CCNS(=O)(=O)c1ccc(Cl)cc1 | 3 | 3 | 0 | 11 | 25* | 21
CC(C)[C@H](NS(=O)(=O)c1ccccc1)C(=O)OCC(=O)N1N=C(c2ccc(Cl)cc2)CC1c1ccco1 (stereo partly drawn) | 0 | 5 | 16* | 15 | 2 | 0
COc1ccc(-c2nn[nH]n2)cc1OC | 5 | 2 | -3 | 21 | 1 | -6
C/C(=N\OC(=O)c1ccc(OC(C)C)cc1)c1ccc(C)c(C)c1 | 4 | 3 | 1 | 28* | 0 | 23
SMILES | PAFAH1B3 inh | PP5 inh | PP1 inh | pPAFAH inh | PAFAH1B2 FP inh | PAFAH2 FP inh
NC(=O)N/N=C/c1cccc(C(F)(F)F)c1 | 10 | 1 | -1 | -1 | 1 | 1
Oc1ccc(-c2cn3c(n2)SCC3)cc1 | 7 | -2 | -2 | 1 | 2 | 16
Cc1c(N2C(=O)/C(=C\c3ccc(N(C)C)cc3)N(C)C2=S)c(=O)n(-c2ccccc2)n1C | -85 | 8 | 16* | -39 | -55 | -67
NC(=O)C1CCN(C(=O)c2cc(-c3ccccc3Cl)nc3ccccc23)CC1 | 3 | · | · | 0 | 5 | 0
Cc1nn(-c2ccccc2)c(C)c1NC(=O)COC(=O)c1ccc(Cl)c(N)c1 | 8 | 1 | 1 | 28* | 3 | 27
CC(C)(C)[C@@H]1COC(=O)[C@H](Cc2ccc(F)cc2)C/C=C\C[C@H](CC(=O)N(CCO)Cc2ccccc2)C(=O)N1 | 5 | · | · | 3 | 30* | 3
Cn1c(SCC(=O)Nc2nccs2)nnc1-c1ccc(S(=O)(=O)N2CCCC2)cc1 | 4 | 4 | 3 | -6 | 6 | 1
Cc1ccc(N=C2NC(=O)CS2)cc1C | 0 | -1 | -1 | -2 | 5 | 6
CC(C)c1ccc(CNCc2ccccc2)cc1 | 7 | 3 | 1 | 2 | 3 | 0
O=C1Cc2ccccc2C(=O)N1OCc1ccc(Cl)cc1 | 8 | 0 | 5 | 5 | 25* | 7
C(/CCc1ccccc1)=N\n1cnnc1 | -1 | 2 | -8 | -7 | 1 | 4
Oc1ccc(N=Cc2ccc(OCc3ccccc3)cc2)cc1 | 28* | 3 | 4 | 24 | 24 | 19
C#CCOCCOCCOCCNc1nc(N2CCN(C(=O)CCCCCCCCCCNC(=O)[C@H](CCC(=O)O)n3cc(CCCCCN)nn3)CC2)nc(N2CCN(C(=O)CCCCCCCCCCNC(=O)[C@@H]([C@H](C)O)n3cc(C)nn3)CC2)n1 | -3 | 2 | 4 | 7 | 6 | 2
Cc1ccc(-n2c(Cc3cccs3)nnc2SCC(=O)Nc2ccc(S(N)(=O)=O)cc2)cc1 | 8 | 3 | 0 | 26* | 7 | 9
COc1ccc(C(=O)NNC2CC(=O)N(Cc3ccc(Cl)cc3)C2=O)cc1OC (stereo not drawn) | 5 | 0 | -2 | 33* | 4 | 5
O=C(OCc1nnc(-c2ccccc2)o1)c1ccc([N+](=O)[O-])s1 | 31* | 4 | -5 | 14 | 24 | 31*
CCc1ccc(NC(=O)c2noc3c2CCCCC3)cc1 | 10 | 3 | -5 | -3 | 4 | -3
CN(Cc1ccccc1)C(=O)COC(=O)c1ccc2ccccc2n1 | 5 | -2 | 2 | 25* | 5 | 5
NC(=O)c1ccc(NC(=O)CN2C(=O)NC3(CCCCCCC3)C2=O)cc1 | 12 | · | · | 26* | 3 | 8
CC(C)CNC(=O)c1cc(=O)[nH]c2ccc(S(=O)(=O)Nc3ccc(F)cc3)cc12 | 9 | 0 | 1 | 27* | 12 | -9
CC(C)(C)N(CC#CCC(O)(c1ccccc1)c1ccccc1)CCO | 3 | -2 | -4 | 5 | 12 | 16
CCCCCCSC1=C(C#N)C(c2ccccc2)CC(=O)N1 (stereo not drawn) | 3 | 1 | -4 | 13 | 12 | 1
